The text below walks through data of PubChem BioAssay (EPA / NIEHS).

In general, AC50 refers to the concentration giving half of the maximal activity seen.

Several values for one entry are separate records, joined by “and”; a condition that tells them apart may be missing. Equal values may be shown once. More than one record can exist for a structure, and the calls need not agree. Activity calls are given as the source filed them. Rule for the calls: active = hit-call score of the fitted dose curve at least 0.9, where 1 is the maximum; inactive = score below 0.9.

Read-out in this experiment: Interferon-inducible T-cell alpha chemoattractant (ITAC), CXCL11 (gene 6373)
As to the kind of experiment: BSK_hDFCGF_ITAC: BioMAP Diversity Plus: hDFCGF Assay for Interferon-inducible T-cell alpha chemoattractant (ITAC) Biomarker Activity (AID 2284251). As to conditions: primary human foreskin fibroblasts. How it is done: BSK_hDFCGF is a cell-based, multiplexed-readout assay that uses foreskin fibroblast, a human skin primary cell, with measurements taken at 24 hours after chemical dosing in a 96-well plate.BSK_hDFCGF_ITAC is an assay component measured in the BSK_hDFCGF assay. It measures I-TAC antibody related to regulation of gene expression using ELISA technology.Data from the assay component BSK_hDFCGF_ITAC was analyzed at the endpoint, BSK_hDFCGF_ITAC, in the positive analysis fitting direction relative to DMSO as the negative control and baseline of activity. Using a type of binding reporter, gain or loss-of-signal activity can be used to understand protein changes. To generalize the intended target to other relatable targets, this assay endpoint is annotated to the 'cytokine' intended target family, where the subfamily is 'chemotactic factor'.
The levels of cell surface (or secreted, indicated by the prefix "s") biomarker endpoints were measured by ELISA. Overt cytotoxicity to cells in confluent adherent cultures (all systems other than the BT system) was assessed by measuring total protein levels using sulforhodamine B (SRB) staining in parallel cultures at the time of biomarker measurements, indicated as SRB endpoints. For proliferation assays for adherent cell types, individual cell types are cultured at sub-confluence and relative cell numbers quantified by SRB staining at time points optimized for each system (48 h: 3C and CASM3C systems; 72 h: BT and HDF3CGF systems; 96 h: SAg system). SRB was performed by staining cells with 0.1% SRB after fixation with 10% TCA and reading wells at 560 nm.Viability and proliferation of PBMC (T cells) was quantified by Alamar Blue reduction for the SAg and BT systems. For PBMC viability (referred to as PBMC Cytotoxicity within the assay endpoint names), cells were plated (75,000/well in a 96-well plate) and then chemical samples added for 1 h before addition of activators, SEB and TSST-1 (20 ng/mL final concentration each). Cells were incubated for 90 h. Then, Alamar Blue (20 uL/well) (Invitrogen, Cat DAL1100) was added for 6 h, and the plates were read with a fluorescence microplate reader at 546/580 nm (excitation/emission). For PBMC proliferation, cells were plated and activated as above but incubated for only 16 h prior to addition of Alamar Blue. Plates were read after 6 h.
Turning to `C[Si](Cl)(Cl)CCC(F)(F)C(F)(F)C(F)(F)C(F)(F)C(F)(F)C(F)(F)F`, the result was inactive and the AC50 is 1.49 µM (active). `FC(F)(F)C(F)(F)C(F)(F)CC1CO1` (stereo not given): the result was inactive and the AC50 was 5.97 µM (active). Turning to `NS(=O)(=O)C(F)(F)C(F)(F)C(F)(F)C(F)(F)C(F)(F)C(F)(F)F`, the AC50 was 43.1 µM (active) and 39.1 µM (active). For `CNS(=O)(=O)C(F)(F)C(F)(F)C(F)(F)C(F)(F)C(F)(F)C(F)(F)C(F)(F)C(F)(F)F`, the outcome was inactive. On the same count and under the same terms, the entry for `O=C(O)C(F)(F)C(F)(F)C(F)(F)OC(F)(C(F)(F)F)C(F)(F)F` is “inactive”; for `NCC(F)(F)C(F)(F)C(F)(F)C(F)(F)C(F)(F)C(F)(F)F` it is “inactive”. On the same count and under the same terms, the entry for `NC(=O)C(F)(F)C(F)(F)C(F)(F)C(F)F` is “inactive”; for `OCC(F)(F)C(F)(F)C(F)(F)C(F)(F)C(F)(F)C(F)(F)CO` it is “inactive”.

For the molecule `O=S(=O)(O)CCC(F)(F)C(F)(F)C(F)(F)C(F)(F)C(F)(F)C(F)(F)C(F)(F)C(F)(F)F`, the outcome was inactive and the AC50 is 30 µM (active). In the same order, the values of `FC(F)(F)C(F)(F)C(F)(F)C(F)(F)C(F)(F)C(F)(F)C(F)(F)CCI` are “inactive” and 3.33 µM (active).

On to `OCCCCC(F)(F)C(F)(F)C(F)(F)C(F)(F)F`, for which the result was inactive. In the case of `CCN(CCO)S(=O)(=O)C(F)(F)C(F)(F)C(F)(F)C(F)(F)C(F)(F)C(F)(F)C(F)(F)C(F)(F)F`, the AC50 was 34.8 µM (active) and 24.3 µM (active). As to `COC(F)(C(F)F)C(F)(F)F` (stereo not given), the outcome was inactive. For `FC(F)(F)C(F)(F)C(F)(F)C(F)(F)C(F)(F)C(F)(F)CC[Si](Cl)(Cl)Cl`, the outcome was inactive. The same measure, in the same setting: the entry for `O=C(Cl)C(F)(F)C(F)(F)C(F)(F)C(F)(F)C(F)(F)C(F)(F)F` is “inactive”; for `O=C(O)C(F)(F)C(F)(F)C(F)(F)C(=O)O` it is “inactive”; for `O=C(O)C(F)(F)C(F)(F)C(F)(F)OC(F)(F)F` it is “inactive”. As for `O=C(O)C(F)(F)OC(F)(F)C(F)(F)OC(F)(F)C(F)(F)OC(F)(F)F`, the result was inactive. In the case of `C=C(C)C(=O)OCC(F)(F)C(F)(F)C(F)(F)C(F)F`, the AC50 was 7.82 µM (active) and the result was inactive.

As to `CCOC(=O)CC(=O)C(F)(F)C(F)(F)F`, the result was inactive. Turning to `O=C(O)C(F)(F)C(F)(F)C(F)(F)C(F)(F)C(F)(F)C(F)(F)C(F)F`, the concentration at half-maximal activity (AC50) is 0.577 µM (active) and the result was inactive. On to `CO[Si](C)(CCC(F)(F)C(F)(F)C(F)(F)C(F)(F)C(F)(F)C(F)(F)F)OC`, for which the result was inactive. On the same count and under the same terms, the entry for `NC(=O)C(F)(F)C(F)(F)C(F)(F)C(F)(F)C(F)(F)C(F)(F)C(F)(F)F` is “inactive”. Same read-out and setting: the value for `OCC(O)CC(F)(F)C(F)(F)C(F)(F)C(F)(F)C(F)(F)C(F)(F)C(F)(F)C(F)(F)F` (stereo not given) was “inactive”. Regarding `C=CC(=O)OCC(F)(F)C(F)(F)C(F)(F)C(F)(F)C(F)(F)C(F)(F)C(F)(F)C(F)F`, the AC50 is 30 µM (active).

For the molecule `C=CC(=O)OCCC(F)(F)C(F)(F)C(F)(F)C(F)(F)F`, the AC50 was 25 µM (active) and 21.5 µM (active). In the case of `O=S(=O)(O)CCC(F)(F)C(F)(F)C(F)(F)C(F)(F)F`, the result was inactive and the AC50 is 0.931 µM (active). Take `NCC(F)(F)C(F)(F)C(F)(F)C(F)(F)C(F)(F)C(F)(F)C(F)(F)C(F)(F)F`: the result was inactive. In the case of `NC(O)(C(F)(F)F)C(F)(F)F`, the outcome was inactive. On the same count and under the same terms, the entry for `O=S(=O)(Cl)C(F)(F)C(F)(F)C(F)(F)C(F)(F)C(F)(F)C(F)(F)C(F)(F)C(F)(F)F` is “inactive”; for `O=C(O)CCC(F)(F)C(F)(F)C(F)(F)C(F)(F)C(F)(F)C(F)(F)C(F)(F)F` it is “inactive”. With `CCN=C1C=CC(=C(c2ccc(N(CC)CC)cc2)c2ccc(N(CC)CC)cc2)c2ccccc21`, the AC50 is 704 nM (active) and 1.12 µM (active). Regarding `C=CC(=O)OCC(F)(F)C(F)(F)C(F)(F)COC(=O)C=C`, the AC50 is 733 nM (active) and 1.58 µM (active).
